This note sets out measurements from PubChem BioAssay AID1347426 (Functional Genomics Laboratory (NCATS/FGL), 2020).

Among all 31,000 sequences or so, about 1,400 (4.5%) were called active. Only a selection was taken, and actives are over-represented in it overall. Values without a mark were called inactive.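 The calls were made as follows: active = median seed-adjusted z-score above 1 or below -1; inactive = the rest.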

The experiment can be described thus: Novel Modifiers of Survival Motor Neuron (SMN) Protein: Gene Identification via Genome-wide siRNA Screen. The following applies: HEK293T SMN2-luciferase reporter, siRNA knockdown, 72 h; actives lie on both sides. An excerpt: Spinal muscular atrophy (SMA) is the most common neuromuscular autosomal recessive disorder and one of the leading genetic causes of infant death. SMA results from mutations inducing loss of function or deletion in the survival of motor neuron-1 gene (SMN1), leading to deficiency of the survival motor neuron (SMN) protein. Although a second nearly identical gene, SMN2, is retained in humans, its expression primarily produces an aberrantly spliced isoform that is largely unstable and quickly degraded. We performed a genome-wide RNAi screen using a cell-based reporter assay to identify genes and pathways that modulate SMN protein stability. The screen identified over 200 genes that led to the greatest increase or decrease in luciferase expression.
Using HEK293T cells stably expressing a luciferase reporter that combines the promoter and splicing based cassettes in tandem with the major portion of the native SMN2 cDNA with luciferase, we performed a genome-wide RNAi screen to identify modulators of SMN protein levels. Luciferase is expressed when full-length SMN protein is generated with luminescence signal proportional to SMN protein levels. Our luciferase-based reporter assay was used to screen Ambion Silencer Select Human Druggable Genome siRNA library (10418 genes, 3 unique siRNAs per gene) using lipid-based reverse transfection.
Briefly, 1 pmol of each siRNA was spotted to a well of a 384-well plate (Corning, Corning, NY) and 20 microL of serum-free DMEM containing […] of Lipofectamine RNAiMax (Life Technologies, Carlsbad, CA) was then added to each well. Transfected cells were maintained at 37 degrees C in 5% CO2 for 72 hours, 20 microL of ONE-Glo Reagent (Promega) was added to wells for luciferase quantification. Raw luminescence reads were normalized to Ambion(R) Silencer(R) Negative Control #2 siRNA, then log10 transformed. A robust statistical measure of median absolute deviation (MAD) to standardize siRNA activities from each screen. Common Seed Analysis was used to help prioritize clean hits as opposed to those appearing to arise from seed based off-target effects. Candidate modulators were defined as the genes having a MAD score greater than 1.0 or less than -1.0.
(Reporter assays use an easily measured gene product as a stand-in for the process of interest.)
GCACCAAAGUAUACAACGATT against PRKAR2B: the median seed-adjusted z-score was -0.777.

For the sequence GCAAGUCCCUGUACUAUUATT against ANXA2, the median seed-adjusted z-score is 0.499. To GAUACUCAGAAGUUGAUAATT against MYSM1 belongs -0.116; to GGGCAUCGCUAAACCCAAATT against LIF, 0.273.

For the sequence GAAUCCACCUUCGACCUGATT against HMX1, the median seed-adjusted z-score is 1.3 (active). For CGCUCACAGUCAUACACGUTT against SLC39A7 the value was 0.0554; for AGGUAGAAGAAAUGCAAUATT against PKIA, 0.533. For ACUUCAACGUGACCACAGATT against PNPLA6 the value was 0.309; for GCAGAAUAACCUCCAGUAUTT against SLC35A2, 1.06 (active). To GGACCACUAUUUACAGCAATT against FUCA2 belongs 0.562.

On to GGAUUACUCUUUUGGUGCATT against IRF5, for which the median seed-adjusted z-score is -0.146. To GGAGACCUGCGAUUACUUUTT against BARX2 belongs -0.206; to GGUGCUGAAUGUGGAGUAATT against DNAJC3, 0.502; to CAAUGAUCAUGGACCGUUUTT against CPEB3, 0.086.

Turning to GGUGGAGACAUUUACAUCUTT against CREB3L1, the median seed-adjusted z-score was 0.708. To CUGUACAACGUCAACCUCATT against SCNN1D belongs -1.8 (active); to CAAGGAGUUUUACCCAGUATT against CYP4Z1, -0.139. For GAGUGGACUGGGCAAAUCATT against 3-Sep the value was 0.0683. For GAUUUUCACUUGCAACUCATT against PDP2 the value was -0.0726; for GCAUUGACUGGUCCUAUGATT against CPA2, 0.0374. On to UGGUCAACUAGAAUACAUATT against RGPD5, for which the median seed-adjusted z-score is -0.0931. In the case of CAUCUUUGCUAGUAAUCUATT against UBA7, the median seed-adjusted z-score is 2.41 (active). To GGCACUCAGCGCAAGAAGATT against TIGD5 belongs 0; to AGAUAAGCAUGGUGCCCAATT against BPI, 0; to GAGACUGUGCAGAUGUAUATT against ANGPT1, 0.289. For CAAAUACCGUUAAGCUGGATT against HBA1 the value was -1.03 (active).

On to CCCAAUUCAGAUUACUACATT against POLN, for which the median seed-adjusted z-score is -0.129.

For the sequence GAUGCUGGUUGGUUCGAUATT against MFSD4, the median seed-adjusted z-score was -1.89 (active). For GACUGCUGCUUAUCAACAATT against SPR the value was 0.0329.

As for CUCUUAUAGUUGAUCGUGATT against ATAD2B, the median seed-adjusted z-score was 0.0192. For CCUUAGUUCUUCCUCGGAATT against PARP12 the value was -0.287; for CUUUUUACGUGAGCGUAUATT against NAP1L1, 0.263; for CCUGCUUACCUGAUCAAAATT against SLC25A34, -0.256.

Take GAAGAUGACAUGUACCGUATT against XPA: the median seed-adjusted z-score is 2.03 (active). To GCAUUGCCGAGAUCCAUGATT against PIK3R2 belongs 0.421. For GAGCUGGGAUGAUAAAGAUTT against AGPAT2 the value was 0.38. For ACUUCAACAUGACCAAAAATT against PPARD the value was 0.0283. For GGGUACCGAGGAUCGCUUUTT against LAMA5, the median seed-adjusted z-score was 0.229. For the sequence CAAGAAAACCAGAAUGGAATT against SERPING1, the median seed-adjusted z-score was -0.244. To GGAGAAGGAUGGAACUCUUTT against SPATA21 belongs -1.03 (active); to GAUACGCCCUUAUAAUGCATT against ZBTB11, -0.105. For CCAAGAUGCGAUCCUCCAATT against HOXA4 the value was 0.194; for GCCGGUGCUUUAUCUCAUUTT against GPR87, 0.237; for GAAGGUUUACAAGGACUUATT against KLK7, 0. For the sequence GGGACGGAAUAAAUGCUCUTT against NDUFA13, the median seed-adjusted z-score was -0.138. As for “CUCAUGAACUUGCACAACATT against WNT7A”, the median seed-adjusted z-score is 0.0931. To GAACAAAUCUGCGAGAUCATT against DIRAS2 belongs -1.25 (active). With CCACAAGGGUUAUCUGUCATT against MAPK4, the median seed-adjusted z-score was 0.235. To CGGGCUCCGUAGUCACAUUTT against NAALADL1 belongs -0.0444.

In the case of CACUAAGAGAAAAUCUGAATT against GALNT13, the median seed-adjusted z-score was -0.0149. To GCAACGUGAUCAAAGGUAUTT against GNA13 belongs 0; to GUUUACCUCUGGAUACACUTT against SNRPD1, -2.97 (active). In the case of CCUCCUCGAUGCCUACAAATT against DIO2, the median seed-adjusted z-score was -0.549. For GCUGCUACUUUGAAGUCCATT against FGG the value was -0.043.

Regarding CAACCACUGUGAGACGAAATT against MFGE8, the median seed-adjusted z-score was 0.0367.

As for GGACAAUCCUUUCAUUAAUTT against HTR3C, the median seed-adjusted z-score is -0.221.

Consider GCUCGGUCUGGUGAACUAATT against KLF3, for which the median seed-adjusted z-score is 0.628. For CUCCUGUACUCUUCAGAGATT against PTOV1 the value was 0.115; for GCGACUCCUAGAGAACAAATT against LSG1, 1.31 (active); for GCACUGGAGAAGUAUGUGATT against ALOX12B, 0.0071. For GAACCACAAUGUUAACAAUTT against CYBRD1 the value was 0.623.

CAGGAAGUCUGACCAAUAATT against LPL: the median seed-adjusted z-score is 0.389. Turning to AUUCAUCUCAUAAACAAAATT against BATF2, the median seed-adjusted z-score was 0.714. For GUGUAAAACUUGUCAGCGATT against WT1 the value was 0.236; for CAGUGGAUAUCUUGACCUATT against LDHA, 0.401; for CUGUGAGAAUUGUUGCUCUTT against TRIP6, 1.03 (active). For GAGUACAUGUACUACCUGATT against RFX1 the value was 0.818. To GAAGGGUGAUUCUAAUAUUTT against GPR174 belongs -0.324. As to GGAUAUUGGAUUGCCUAGATT against TCFL5, the median seed-adjusted z-score was 1.52 (active).

Turning to CCAUAGUAGUGACUACCAUTT against GRIA3, the median seed-adjusted z-score is -0.358. On to GCAUCCUACCCGUUCCAUATT against MSX2, for which the median seed-adjusted z-score is -0.406. To CUGUUGAGGUUGUUAUUGATT against GABPA belongs 1.43 (active).

On to GCAUCAGCUUCGAUGAGUATT against S100A16, for which the median seed-adjusted z-score is 0.24. Consider AGGAGACUCUUUGCUACAATT against MRGPRX1, for which the median seed-adjusted z-score was -0.188.

Consider GCAAAGUGCCGAAACAAGATT against ATF3, for which the median seed-adjusted z-score was -0.000485. For GACUCAUCGUGAUGAGAUUTT against SLC7A9 the value was 0.194; for CUACUUUCGAGACUACUUUTT against DGAT2, 0.195.

ACAUCGCCCUUAUUGCUAUTT against FOXS1: the median seed-adjusted z-score is 0. To GGGAUACAUUUAAGCGCAATT against SYTL2 belongs 0.211; to GACCAUUCGUACUCCUUGUTT against THAP11, -1.36 (active).

As for GGCGAAGAGGGAUCAAGUATT against ZNF24, the median seed-adjusted z-score is 0.388. On to CAGUGAAGGUGAAAUUCGATT against UCHL5, for which the median seed-adjusted z-score is -0.358. As to GCAUACCUCAGUUCCAAGATT against CDY2A, the median seed-adjusted z-score was 0.75. For GCAGUUGGAGAGAUAAUAATT against VRK1 the value was -0.148; for GUAUAUAAACAGACAAUGATT against DNAJC8, -1.62 (active).

Consider GGAUCUCAUGCACAUCUCATT against PLA2G6, for which the median seed-adjusted z-score is -0.123. CAAUGACUAUGAAUAAGUATT against SLC9A2: the median seed-adjusted z-score was -1.02 (active). For GAUACUAGCUAUUUUGACATT against MAST2 the value was 0.27; for GCUCCGAAGUGUUUACAAUTT against DQX1, -0.297; for ACCUGUUAAUGGCCUUUGUTT against SLC30A3, -1.26 (active). Take AGAACAUCAUCGCGCGGGATT against FOXB1: the median seed-adjusted z-score is 0.223.

As to CCGUGUUCAUUCCUUUUCATT against ZFP41, the median seed-adjusted z-score was 0.

GUACAGGGAGCAGAUCAAATT against HRAS: the median seed-adjusted z-score was -0.85. For the sequence GCAGAGGAGUCAAUGCUAUTT against ARL8B, the median seed-adjusted z-score is -0.477.

Regarding CAACUUCUCCGUAGCAGAATT against AKT2, the median seed-adjusted z-score is 0. For CAUAACCACUUUAAAGUCATT against GAB1 the value was 0.373; for GAUUACCCUUAGAUCAUAUTT against NARG1, -1.02 (active); for GGUUGUUUUGGAAACCGAATT against NAT12, -0.0807. For CACGAGGAGUGGACAAUAUTT against UCK1 the value was -0.599; for GCAGUUCCUAAAUUUCCGATT against SNX9, 0.684; for GCAUACGAUUUUAAGCGGATT against PTEN, -0.408. On to GGCAAAAUCUGGACACCAUTT against TFAP4, for which the median seed-adjusted z-score was -0.0515. For CAAACUUAAAGGUCAGAAATT against WHSC1 the value was 1.17 (active). For GGGAGUGACAUAUCCAAGATT against CCL26 the value was -0.01; for GAUCAUGCGUAACUACAGUTT against JUP, 0.15.

For the sequence GCAGGACCUUUUAGCAUCUTT against LYL1, the median seed-adjusted z-score is -0.118.

Consider AACUCUUCAGGUGAAGAUATT against SLC8A2, for which the median seed-adjusted z-score was 0. As to CGAUUAGGACUGACAAUAATT against IFT57, the median seed-adjusted z-score was -1.1 (active).
